Assay results reported in PubChem BioAssay (NCATS).
Results filed as inconclusive are left out. A call without a number means that no potency is given here. A number with no mark means an inactive call. The source made the active and inactive calls. Calls follow the shape of the dose curve; as a rule, active = well fitted cell-killing curve with a large enough effect; inconclusive = small, poorly fitted or top-dose-only effect, or effect the other way; inactive = no such curve, though single readings can be large or run the other way.

How the values were obtained:
[1] = Quantitative High-Throughput drug screen in 47 multiple myeloma cell lines against the NCATS MIPE library collection: LP1_DSMZ cell viability assay (AID 1918982); settings: LP1 myeloma viability, CellTiter-Glo ATP luminescence, 48 h; series mostly up to 45.8 µM; also: nearly all actives have a fitted effect of over 35% in size; also: potency is read from the fitted curve at half-maximal effect
Outline: (§1)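 Inhibition of viability over 48 h was scored by ATP content (CellTiter-Glo) in 500-cell wells. Zero and full viability were defined by media-only and DMSO-only wells.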

[2] = Quantitative High-Throughput drug screen in 47 multiple myeloma cell lines against the NCATS MIPE library collection: KMS28PE_JCRB cell viability assay (AID 1918983); settings: KMS28PE multiple myeloma viability, CellTiter-Glo ATP, 48 h; series mostly up to 45.8 µM; also: nearly all actives have a fitted effect of over 35% in size; also: potency is read from the fitted curve at half-maximal effect
Outline: as §1

[3] = Quantitative High-Throughput drug screen in 47 multiple myeloma cell lines against the NCATS MIPE library collection: OCIMY5_PLB cell viability assay (AID 1918988); settings: OCI-MY5 myeloma viability, ATP luminescence, 48 h; series mostly up to 45.8 µM; also: nearly all actives have a fitted effect of over 65% in size; also: potency is read from the fitted curve at half-maximal effect
Outline: as §1

[4] = Quantitative High-Throughput drug screen in 47 multiple myeloma cell lines against the NCATS MIPE library collection: OPM1_PLB cell viability assay (AID 1918989); settings: CellTiter-Glo, 48 h; series mostly up to 45.8 µM; also: nearly all actives have a fitted effect of over 40% in size; also: potency is read from the fitted curve at half-maximal effect
Outline: as §1

[5] = Quantitative High-Throughput drug screen in 47 multiple myeloma cell lines against the NCATS MIPE library collection: U266_ATCC cell viability assay (AID 1919864); settings: U266 myeloma viability, CellTiter-Glo ATP luminescence, 48 h; series mostly up to 45.8 µM; also: nearly all actives have a fitted effect of over 35% in size; also: potency is read from the fitted curve at half-maximal effect
Outline: as §1

[6] = Quantitative High-Throughput drug screen in 47 multiple myeloma cell lines against the NCATS MIPE library collection: XG6_PLB cell viability assay (AID 1919865); settings: XG6 myeloma viability, CellTiter-Glo ATP luminescence, 48 h; series mostly up to 45.8 µM; also: nearly all actives have a fitted effect of over 40% in size; also: potency is read from the fitted curve at half-maximal effect
Outline: as §1

[7] = Quantitative High-Throughput drug screen in 47 multiple myeloma cell lines against the NCATS MIPE library collection: XG1_PLB cell viability assay (AID 1919866); settings: CellTiter-Glo ATP, 48 h; series mostly up to 45.8 µM; also: nearly all actives have a fitted effect of over 35% in size; also: potency is read from the fitted curve at half-maximal effect
Outline: as §1

[8] = Quantitative High-Throughput drug screen in 47 multiple myeloma cell lines against the NCATS MIPE library collection: VP6_DJ cell viability assay (AID 1919867); settings: ATP luminescence, 48 h; series mostly up to 45.8 µM; also: nearly all actives have a fitted effect of over 40% in size; also: potency is read from the fitted curve at half-maximal effect
Outline: as §1

[9] = Quantitative High-Throughput drug screen in 47 multiple myeloma cell lines against the NCATS MIPE library collection: UTMC2_PLB cell viability assay (AID 1919868); settings: CellTiter-Glo ATP luminescence, 48 h; series mostly up to 45.8 µM; also: nearly all actives have a fitted effect of over 55% in size; also: potency is read from the fitted curve at half-maximal effect
Outline: as §1

[10] = Quantitative High-Throughput drug screen in 47 multiple myeloma cell lines against the NCATS MIPE library collection: PE2_PLB cell viability assay (AID 1919869); settings: PE2_PLB myeloma cells viability, ATP luminescence, 48 h; series mostly up to 45.8 µM; also: nearly all actives have a fitted effect of over 35% in size; also: potency is read from the fitted curve at half-maximal effect
Outline: as §1

[11] = Quantitative High-Throughput drug screen in 47 multiple myeloma cell lines against the NCATS MIPE library collection: RPMI8226_ATCC cell viability assay (AID 1919871); settings: RPMI8226 myeloma viability, CellTiter-Glo ATP luminescence, 48 h; series mostly up to 45.8 µM; also: nearly all actives have a fitted effect of over 30% in size; also: potency is read from the fitted curve at half-maximal effect
Outline: as §1

[12] = Quantitative High-Throughput drug screen in 47 multiple myeloma cell lines against the NCATS MIPE library collection: KMS11_JCRBsus cell viability assay (AID 1919873); settings: KMS11 myeloma viability, CellTiter-Glo ATP luminescence, 48 h; series mostly up to 45.8 µM; also: nearly all actives have a fitted effect of over 50% in size; also: potency is read from the fitted curve at half-maximal effect
Outline: as §1

[13] = Quantitative High-Throughput drug screen in 47 multiple myeloma cell lines against the NCATS MIPE library collection: KMS28BM_JCRB cell viability assay (AID 1919874); settings: CellTiter-Glo ATP, 48 h; series mostly up to 45.8 µM; also: nearly all actives have a fitted effect of over 35% in size; also: potency is read from the fitted curve at half-maximal effect
Outline: as §1

[14] = Quantitative High-Throughput drug screen in 47 multiple myeloma cell lines against the NCATS MIPE library collection: L363_DSMZ cell viability assay (AID 1918984); settings: L363 myeloma viability, CellTiter-Glo ATP luminescence, 48 h; series mostly up to 45.8 µM; also: nearly all actives have a fitted effect of over 40% in size; also: potency is read from the fitted curve at half-maximal effect
Outline: as §1

[15] = Quantitative High-Throughput drug screen in 47 multiple myeloma cell lines against the NCATS MIPE library collection: OCIMY7_PLB cell viability assay (AID 1918987); settings: OCI-MY7 myeloma viability, CellTiter-Glo ATP, 48 h; series mostly up to 45.8 µM; also: nearly all actives have a fitted effect of over 65% in size; also: potency is read from the fitted curve at half-maximal effect
Outline: as §1

[16] = Quantitative High-Throughput drug screen in 47 multiple myeloma cell lines against the NCATS MIPE library collection: OPM2_DSMZ cell viability assay (AID 1919872); settings: OPM2 myeloma viability, CellTiter-Glo ATP luminescence, 48 h; series mostly up to 45.8 µM; also: nearly all actives have a fitted effect of over 30% in size; also: potency is read from the fitted curve at half-maximal effect
Outline: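 qHTS of the MIPE 4.0 collection: 500 myeloma cells/well, 48 h drug exposure at 37C in 5% CO2, then CellTiter-Glo for 5 min at room temperature before luminescence reading.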

[17] = Quantitative High-Throughput drug screen in 47 multiple myeloma cell lines against the NCATS MIPE library collection: KMS34_JCRB cell viability assay (AID 1918985); settings: KMS34 myeloma viability, CellTiter-Glo ATP luminescence, 48 h; series mostly up to 45.8 µM; also: nearly all actives have a fitted effect of over 40% in size
Outline: as §1

[18] = Quantitative High-Throughput drug screen in 47 multiple myeloma cell lines against the NCATS MIPE library collection: SKMM1_PLB cell viability assay (AID 1919863); settings: SKMM1 myeloma viability, CellTiter-Glo ATP, 48 h; viability: active compounds read low; also: nearly all actives have a fitted effect of over 35% in size; also: potency is read from the fitted curve at half-maximal effect
Outline: as §1

[19] = Quantitative High-Throughput drug screen in 47 multiple myeloma cell lines against the NCATS MIPE library collection: PCM6_Riken cell viability assay (AID 1919870); settings: CellTiter-Glo ATP, 48 h; series mostly up to 45.8 µM; also: nearly all actives have a fitted effect of over 30% in size; also: potency is read from the fitted curve at half-maximal effect
Outline: as §1

SMILES	Potency [1]	Potency [2]	Potency [3]	Potency [4]	Potency [5]	Potency [6]	Potency [7]	Potency [8]	Potency [9]	Potency [10]	Potency [11]	Potency [12]	Potency [13]	Potency [14]	Potency [15]	Potency [16]	Potency [17]	viability [18]	Potency [19]	Potency [18]
OC(Cn1cncn1)(Cn1cncn1)c1ccc(F)cc1F	inactive	inactive	inactive	inactive	inactive	inactive	inactive	inactive	inactive	inactive	5.26 µM (active)	inactive	inactive							
CC(C)OC(=O)C(C(=O)OC(C)C)=C1SC=CS1		inactive				inactive	inactive	inactive		inactive			inactive	inactive	inactive	inactive				
CC(=O)[C@H]1CC[C@H]2[C@@H]3CC=C4C[C@@H](O)CC[C@]4(C)[C@H]3CC[C@]12C	inactive	inactive		inactive			inactive			inactive		inactive	inactive			inactive	inactive	123%	inactive	
O=c1cc(O)c(Cl)c[nH]1	inactive			inactive	5.9 µM (active)	1.87 µM (active)	3.72 µM (active)	0.132 µM (active)		inactive	inactive			2.35 µM (active)			inactive		2.96 µM (active)	
N[C@@H](Cc1ccc(O)c(O)c1)C(=O)O	inactive				inactive		inactive				inactive		inactive		inactive					26.4 µM (active)
CCC(C)(C)c1ccc(CC(C)CN2C[C@@H](C)O[C@@H](C)C2)cc1 (stereo partly specified)								16.6 µM (active)	inactive							inactive				
COc1ccccc1OCC(O)COC(N)=O (stereo unspecified)	inactive	inactive		inactive	inactive	inactive	inactive		inactive	inactive	inactive			inactive		inactive		136%		
O=C(O)CSCC(=O)NC1CCSC1=O (stereo unspecified)	inactive	inactive		inactive			inactive			inactive	inactive	inactive	inactive					130%		
Nc1nc(=S)c2[nH]cnc2[nH]1	7.43 µM (active)	8.33 µM (active)	3.72 µM (active)	1.18 µM (active)	8.33 µM (active)	1.05 µM (active)	0.662 µM (active)	1.66 µM (active)	5.9 µM (active)	1.66 µM (active)	4.69 µM (active)	4.18 µM (active)	5.26 µM (active)		1.32 µM (active)	3.72 µM (active)				5.9 µM (active)
CCn1cc(C(=O)O)c(=O)c2cc(F)c(N3CCNCC3)nc21			inactive	inactive		inactive	inactive		inactive		inactive		inactive	inactive		inactive		102%	inactive	
CN(C)CCc1c[nH]c2ccc(CS(=O)(=O)N3CCCC3)cc12	inactive		inactive	inactive	inactive		20.9 µM (active)				inactive		inactive				inactive	119%		
NC(=O)c1ccc2[nH]ccc2c1	inactive	inactive			inactive			inactive		inactive	inactive	inactive	inactive			inactive	inactive			
CN(CCOc1ccc(CC2SC(=O)NC2=O)cc1)c1ccccn1 (stereo unspecified)	inactive	inactive	1.05 µM (active)	inactive	16.6 µM (active)	inactive	inactive	inactive		inactive		inactive	inactive			inactive	inactive	112%	inactive	
